# From PubChem BioAssay (EPA / NIEHS)
# Records with an inconclusive call do not appear. Calls of active or inactive are those of the source. The calls were made as follows, unless noted: active = hit-call score of the fitted dose curve at least 0.9, where 1 is the maximum; inconclusive = response in the unintended direction; inactive = score below 0.9.
# How the values were obtained:
# [1] = VALA_TUBIPS_Antagonist_CellCount: Viability Assessment in the VALA Sciences human iPS-derived Endothelial Tubule Formation (TUBIPS) Antagonism Assay (AID 2284335)
# Procedure: (§1) VALA_TUBIPS_Agonist is a cell-based, multiplexed assay that uses human iPS-derived endothelial cells (iPSC). Measurements were taken 72 hours after chemical dosing in a 96-well plate.VALA_TUBIPS_Antagonist_CellCount is the one of two assay components measured from the VALA_TUBIPS_Antagonist assay. It is designed to make measurements of viability, a form of viability reporter, as detected with fluorescence intensity signals by HCS Fluorescent Imaging technology. Data from the assay component VALA_TUBIPS_Antagonist_CellCount was analyzed at the endpoint, VALA_TUBIPS_Antagonist_CellCount, in the positive analysis fitting direction relative to DMSO as the negative control and baseline of activity. Using a type of viability reporter, loss-of-signal activity can be used to understand viability. To generalize the intended target to other relatable targets, this assay endpoint is annotated to the cell cycle intended target family, where the subfamily is cell count.
# (§2) […]
# [2] = VALA_MIGHUV1_ScratchOnly_WoundArea: VALA Sciences human Umbilical Vein Endothelial Cell Migration (MIGHUV) Assay, Area of Scratch Wound Inhibited Recovery (AID 2284336)
# Summary of the method: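 HUVEC monolayers (9000 cells/well) were scratched after 24 h, dosed within 30 min (six concentrations, triplicate, 0.1% DMSO), allowed 24 h recovery, then fixed. Hoechst-stained nuclei in the wound imaged; cytochalasin D as reference.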
# [3] = VALA_TUBIPS_Agonist_CellCount: Viability Assessment in the VALA Sciences human iPS-derived Endothelial Tubule Formation (TUBIPS) Agonism Assay (AID 2284338)
# Procedure: as §1, with “plate.VALA_TUBIPS_Agonist_CellCount” for “plate.VALA_TUBIPS_Antagonist_CellCount”, “VALA_TUBIPS_Agonist” for “VALA_TUBIPS_Antagonist”, “VALA_TUBIPS_Agonist_CellCount” for “VALA_TUBIPS_Antagonist_CellCount”, “VALA_TUBIPS_Agonist_CellCount,” for “VALA_TUBIPS_Antagonist_CellCount,”
# as §2
# [4] = VALA_TUBHUV_Agonist_TubuleLength: VALA Sciences human Umbilical Vein Endothelial Tubule Formation (TUBHUV) Agonism Assay (AID 2284337)
# Summary of the method: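 HUVEC co-cultured with fibroblasts (1:3) 3 days in 10 ng/ml VEGF, then 3 days with compound plus VEGF; 0.1 % DMSO neutral control. Fixed, nuclear and CD31 stained; tubule length by fluorescence imaging.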
# [5] = IUF_NPC1_cytotoxicity_72hr: Cytotoxicity Assessment at 72 hours in the Leibniz Research Institute for Environmental Medicine (IUF) Neural Progenitor Cell Proliferation Assay (NPC1) (AID 2284332);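 also: rising LDH signal means more cytotoxicity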
# Summary of the method: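 Spheres of primary human neural progenitors are plated one per well on day 0 in growth-factor medium and dosed at once. After three days at 37C, supernatant LDH is measured fluorimetrically via resazurin reduction.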
# [6] = CCTE_Mundy_HCI_iCellGluta_NOG_NeuronCount: CCTE's Neurite Outgrowth Assay in iCellGluta cells for Neuron Count, Mundy Lab (AID 2284340);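 also: cells fixed about 48 h after compound addition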
# Summary of the method: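 Neuron count read by automated high-content imaging of Hoechst 33342 and betaIII-tubulin/Alexa Fluor-488 labelling in human iPSC glutamatergic neurons. Activity fitted relative to DMSO.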
# [7] = CCTE_Mundy_HCI_iCellGluta_NOG_NeuriteCount: CCTE's Neurite Outgrowth Assay in iCellGluta cells for Neurite Count, Mundy Lab (AID 2284342);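 also: chemical exposure about 48 hours starting 2 hours after plating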
# [8] = CCTE_Deisenroth_DEVTOX-GLR_legacy_CellCount: (Legacy) Viability Assessment in CCTE's DevTox GLR-Endo Assay, Deisenroth Lab (AID 2284331; active = hit-call score of the fitted dose curve at least 0.9, where 1 is the maximum; inactive = score below 0.9); details: actives raise or lower the signal
# Summary of the method: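 RUES2-GLR human pluripotent cells were seeded 24 h, then differentiated 48 h with two compound doses at 24 h intervals (10-point, 1 nM - 200 uM). Fixed nuclei were imaged and counted; bidirectional fitting versus 0.2% DMSO.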
# [9] = test system: SRY-box transcription factor 17 (SOX17) Protein Expression, Deisenroth Lab, SOX17 (gene 64321); test: CCTE_Deisenroth_DEVTOX-GLR_legacy_Sox17: (Legacy) CCTE's DevTox GLR-Endo Assay Evaluation of SRY-box transcription factor 17 (SOX17) Protein Expression, Deisenroth Lab (AID 2284341; active = hit-call score of the fitted dose curve at least 0.9, where 1 is the maximum; inactive = score below 0.9); details: actives raise or lower the signal
# Summary of the method: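 Percent SOX17-positive cells, scored by high-content imaging as mean intensity exceeding pluripotent-control median by 5x BMAD, divided by cell count. Human RUES2-GLR endoderm differentiation, 48 h, two exposures 24 h apart, 1 nM–200 uM; DMSO-referenced bidirectional fitting.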
# [10] = test system: Brachyury (BRA) Protein Expression, Deisenroth Lab, TBXT (gene 6862); test: CCTE_Deisenroth_DEVTOX-GLR_legacy_Bra: (Legacy) CCTE's DevTox GLR-Endo Assay Evaluation of Brachyury (BRA) Protein Expression, Deisenroth Lab (AID 2284329; active = hit-call score of the fitted dose curve at least 0.9, where 1 is the maximum; inactive = score below 0.9)
# Summary of the method: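 Human pluripotent RUES2-GLR line was exposed twice during 48 h differentiation to a 10-point series, 1 nM - 200 uM. Fraction of Bra-positive cells was scored by imaging against pluripotent baseline and fitted after 0.2% DMSO subtraction.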
structure (smiles),measurement,setting,value
Cc1ccc(-c2cc(C(F)(F)F)nn2-c2ccc(S(N)(=O)=O)cc2)cc1,outcome,[1],inactive
same,outcome,[2],inactive
same,outcome,[3],inactive
COC(=O)[C@H]1[C@H]2C[C@@H]3c4[nH]c5cc(OC)ccc5c4CCN3C[C@H]2C[C@@H](OC(=O)c2cc(OC)c(OC)c(OC)c2)[C@@H]1OC,outcome,[1],inactive
same,outcome,[2],inactive
same,outcome,[4],inactive
same,outcome,[3],inactive
Nc1nc(Cl)nc2c1ncn2[C@H]1C[C@H](O)[C@@H](CO)O1,AC50,[1],0.956 µM (active)
same,AC50,[2],23.2 µM (active)
same,AC50,[4],15.2 µM (active)
same,AC50,[3],0.23 µM (active)
OCC(O)CO,outcome,[5],inactive
same,outcome,[6],inactive
same,outcome,[7],inactive
O=C1NC(=O)C(c2ccccc2)(c2ccccc2)N1,outcome,[8],inactive
same,outcome,[5],inactive
same,outcome,[9],inactive
CC(=O)CC(c1ccccc1)c1c(O)c2ccccc2oc1=O (stereo not drawn),outcome,[10],inactive
same,outcome,[8],inactive
same,outcome,[5],inactive
same,outcome,[9],inactive
same,outcome,[7],inactive
O=C1OC(c2ccc(O)cc2)(c2ccc(O)cc2)c2ccccc21,outcome,[1],inactive
same,AC50,[2],75.4 µM (active)
same,outcome,[3],inactive
CCCCC(CC)COP(=O)(OCC(CC)CCCC)OCC(CC)CCCC (stereo not drawn),outcome,[4],inactive
same,AC50,[3],0.00227 µM (active)
Cc1cn([C@H]2C=C[C@@H](CO)O2)c(=O)[nH]c1=O,outcome,[10],inactive
same,outcome,[8],inactive
same,outcome,[9],inactive
O=C(O)c1cccnc1,outcome,[10],inactive
same,outcome,[8],inactive
same,outcome,[9],inactive
